Results published in PubChem BioAssay (EPA / NIEHS).
Inconclusive results are not listed. Calls of active or inactive are those of the source. How the source made its calls, unless noted: active means hit-call score of the fitted dose curve at least 0.9, where 1 is the maximum; inactive means score below 0.9.

Legend:
[1] = system: Brachyury (BRA) Protein Expression, TBXT (gene 6862); test: CCTE_Deisenroth_DEVTOX-GLR_Endo_BRA: CCTE's DevTox GLR-Endo Assay Evaluation of Brachyury (BRA) Protein Expression, Deisenroth Lab (AID 2284417)
Summary of the method: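 RUES2-GLR pluripotent cells differentiated 48 h with two chemical exposures 24 h apart, 10-point range 1 nM - 200 uM. Percentage of BRA+ cells per total count by high-content imaging, minus 0.2% DMSO control.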

[2] = CCTE_Deisenroth_DEVTOX-GLR_Endo_CellCount: Viability Assessment in CCTE's DevTox GLR-Endo Assay, Deisenroth Lab (AID 2284420)
Method: CCTE_Deisenroth_DEVTOX-GLR_Endo assay is a cell-based, multiplex-readout assay that uses RUES2-GLR, a human pluripotent cell line, with measurements taken at 48 hours after chemical dosing in a 384-well microplateCCTE_Deisenroth_DEVTOX-GLR_Endo_CellCount is 1 of 4 assay components calculated from the CCTE_Deisenroth_DEVTOX-GLR_Endo assay and it measures cell count. Using fluorescent nuclear staining, loss-of-signal activity can be used to understand changes in cell viability with fluorescent microscopy. It is designed to make measurements of nuclei counts as a surrogate for cell number, as detected with optical fluorescence microscopy by Perkin Elmer Harmony nuclei detection algorithm. To generalize the intended target to other relatable targets, this assay component is annotated to the cell cycle intended target family, where the subfamily is cytotoxicity.Data from the assay component CCTE_Deisenroth_DEVTOX-GLR_Endo_CellCount was analyzed as 1 assay endpoint. The endpoint the percent change in cell count relative to the 0.2% DMSO control in the CCTE_Deisenroth_DEVTOX-GLR_Endo assay. Furthermore, this assay endpoint can be referred to as a primary readout, because this assay has produced multiple assay endpoints where this one serves as a measure of cytotoxicity.
All assay protocols are aligned to the DevTox GLR-Endo assay workflow. […]

[3] = system: SRY-box transcription factor 17 (SOX17) Protein Expression, Deisenroth Lab, SOX17 (gene 64321); test: CCTE_Deisenroth_DEVTOX-GLR_Pluri_SOX17: CCTE's DevTox GLR-Pluri Assay Evaluation of SRY-box transcription factor 17 (SOX17) Protein Expression, Deisenroth Lab (AID 2284427; active means hit-call score of the fitted dose curve at least 0.9, where 1 is the maximum)
Summary of the method: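 Readout: percent SOX17+ cells (SOX17+ count/cell count) by high-content imaging of an inducible fluorescent reporter, corrected for 0.2% DMSO solvent control. RUES2-GLR cells, 48 h differentiation, dosed twice at 24 h intervals, 1 nM - 200 uM.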

[4] = system: SRY-box transcription factor 2 (SOX2) Protein Expression, Deisenroth Lab, SOX2 (gene 6657); test: CCTE_Deisenroth_DEVTOX-GLR_Pluri_SOX2: CCTE's DevTox GLR-Pluri Assay Evaluation of SRY-box transcription factor 2 (SOX2) Protein Expression, Deisenroth Lab (AID 2284428)
Summary of the method: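 RUES2-GLR (human pluripotent), 48 h post-dosing, 2 exposures q24h, 1 nM–200 uM 10-pt. Fixed, nuclear dye, high-content imaging 5 fields/well. Endpoint: % SOX2+ cells (SOX2+/total count) vs 0.2% DMSO; n≥4.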

[5] = system: Brachyury (BRA) Protein Expression, Deisenroth Lab, TBXT (gene 6862); test: CCTE_Deisenroth_DEVTOX-GLR_Pluri_BRA: CCTE's DevTox GLR-Pluri Assay Evaluation of Brachyury (BRA) Protein Expression, Deisenroth Lab (AID 2284429; active means hit-call score of the fitted dose curve at least 0.9, where 1 is the maximum)
Summary of the method: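 Human pluripotent RUES2-GLR cells, seeded 24 h, were differentiated 48 h in defined media with two chemical doses at 24-h intervals (10-point, 1 nM - 200 uM). Readout: percent BRA+ cells by fluorescent reporter imaging, minus 0.2% DMSO control.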

[6] = CCTE_Deisenroth_DEVTOX-GLR_Pluri_CellCount: Viability Assessment in CCTE's DevTox GLR-Pluri Assay Evaluation of Total Cell Counts, Deisenroth Lab (AID 2284430)
Summary of the method: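 RUES2-GLR human pluripotent cells, seeded 24 h, then differentiated 48 h with two chemical exposures 24 h apart; 10-point series 1 nM - 200 uM. Fixed, nuclear-stained, imaged (5 fields/well); nuclei count as % change vs 0.2% DMSO.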

Measured: AC50

CS(=O)(=O)OCCCCOS(C)(=O)=O
active: [1] 100 µM | [2] 14.4 µM | [3] 45.4 µM | [4] 2.44 µM | [5] 50.7 µM | [6] 20.1 µM
